SMILES strings stand for the structures.

A short description of this experiment: compounds binding Alexa647 anti-His antibody – biochemical, small-molecule microarray, 635 nm fluorescence, artefact control for SMM control protein annotation, primary screen (AID 1128).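 Further: score merges feature fluorescence with signal-to-noise for each printed compound spot.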 The settings on record: higher = more signal.
`COc1ccc(C(O)C2C=CC3C(=O)N(c4ccccc4)C(=O)C3N2Nc2ccc(C#N)cc2)cc1OCc1ccccc1` (stereo unspecified) showed a composite z-score of 1.86.

In the case of `CC(C)NC(=O)[C@@]1(c2ccc([N+](=O)[O-])cc2)CC(=O)N(CC23CC4CC(CC(C4)C2)C3)[C@@H]1c1ccc(CO)cc1`, the composite z-score was 0.999.

`CC1=C([C@H](O)CCc2ccccc2)[C@H](CO)n2c(=O)n(-c3ccccc3)c(=O)n2C1` had a composite z-score of -0.56.

On to `O=C(NC1CC1)[C@@H]1c2ccccc2C(=O)N(Cc2cc(C(F)(F)F)cc(C(F)(F)F)c2)[C@H]1c1ccc(CO)cc1`, for which the composite z-score came out at 0.399.

`COC(=O)[C@@]1(Cc2ccccc2)N=C(c2ccc(OCCCO)cc2)O[C@H]1c1ccccc1CN=[N+]=[N-]`: the composite z-score came out at 1.91.

In turn, `O=C1c2ccccc2[C@@]2(Cc3ccccc3N(Cc3ccccc3)C2=O)[C@H](c2ccc(CO)cc2)N1Cc1ccccc1Cl` registered a composite z-score of -0.743.

`CC(C)C[C@H]1NC(=O)C([C@@H](C)OCc2ccccc2)NC(=O)[C@@]23C(=O)N[C@@H](Cc4ccccc4)C2[C@H](C)[C@@]2(C)O[C@H]2C3/C=C/C/C=C\CNC1=O` (stereo partly specified): the composite z-score was determined as 1.42.

In turn, `CC(C)=CCCC(C)=CC(O)C1C=CC2C(=O)NC(=O)C2N1Nc1ccc(Cl)cc1Cl` (stereo unspecified) showed a composite z-score of 0.0944.

In the case of `CCCCC(=C=CC[C@H](O)c1ccc(CO)o1)CCO`, the composite z-score stood at 0.149.

Take `CCOC(=O)C1=CC[C@@H](c2ccccc2)N(S(=O)(=O)c2ccc(C)cc2)[C@H]1c1ccccc1I`: the composite z-score was found to be 1.5.

Take `[N-]=[N+]=Nc1ccccc1[C@@H]1OC(c2ccc(OCCCO)cc2)=N[C@]1(CCS(=O)(=O)c1ccccc1)C(=O)NCC(O)CO` (stereo partly specified): the composite z-score was determined as 0.592.

The values above are taken from PubChem BioAssay.
